PostGolgi ctrl – growth inhibition of yeast control strain, primary screen, counter-screen for post-Golgi transport modulator project | AID 738, 2007 | efflux-deficient yeast background strain, growth absorbance A615, 16 h | inhibition, % at 10 µM | 98,000 compounds, 5% hits
PostGolgi yeast – phenotypic screen on post-Golgi transport, primary screen. post-Golgi transport phenotypic cell assay. inhibition, % at 10 µM. 98,000 compounds, 0.9% hits. AID 739, 2007;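 further: yeast cells grown in 1536-well plates; yeast grown about 18 h at 30C before absorbance read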
EphB4 antag – EphB4-ephrin-B2 interaction antagonists, primary screen, biochemical, TNYL-RAW peptide probe, fluorescence polarization. inhibition, % at 7 µM. EphB4 LBD / TNYL-RAW-Alexa532 peptide. 97,000 compounds, 0.15% hits;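 active means inhibition above the screen-wide mean inhibition plus 3 SD, cut at about 15% in these data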;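 further: 0% = DMSO wells and 100% = excess unlabeled TNYL-RAW peptide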
Target sequence (P54760 whole entry, looked up, the tested form may be a part): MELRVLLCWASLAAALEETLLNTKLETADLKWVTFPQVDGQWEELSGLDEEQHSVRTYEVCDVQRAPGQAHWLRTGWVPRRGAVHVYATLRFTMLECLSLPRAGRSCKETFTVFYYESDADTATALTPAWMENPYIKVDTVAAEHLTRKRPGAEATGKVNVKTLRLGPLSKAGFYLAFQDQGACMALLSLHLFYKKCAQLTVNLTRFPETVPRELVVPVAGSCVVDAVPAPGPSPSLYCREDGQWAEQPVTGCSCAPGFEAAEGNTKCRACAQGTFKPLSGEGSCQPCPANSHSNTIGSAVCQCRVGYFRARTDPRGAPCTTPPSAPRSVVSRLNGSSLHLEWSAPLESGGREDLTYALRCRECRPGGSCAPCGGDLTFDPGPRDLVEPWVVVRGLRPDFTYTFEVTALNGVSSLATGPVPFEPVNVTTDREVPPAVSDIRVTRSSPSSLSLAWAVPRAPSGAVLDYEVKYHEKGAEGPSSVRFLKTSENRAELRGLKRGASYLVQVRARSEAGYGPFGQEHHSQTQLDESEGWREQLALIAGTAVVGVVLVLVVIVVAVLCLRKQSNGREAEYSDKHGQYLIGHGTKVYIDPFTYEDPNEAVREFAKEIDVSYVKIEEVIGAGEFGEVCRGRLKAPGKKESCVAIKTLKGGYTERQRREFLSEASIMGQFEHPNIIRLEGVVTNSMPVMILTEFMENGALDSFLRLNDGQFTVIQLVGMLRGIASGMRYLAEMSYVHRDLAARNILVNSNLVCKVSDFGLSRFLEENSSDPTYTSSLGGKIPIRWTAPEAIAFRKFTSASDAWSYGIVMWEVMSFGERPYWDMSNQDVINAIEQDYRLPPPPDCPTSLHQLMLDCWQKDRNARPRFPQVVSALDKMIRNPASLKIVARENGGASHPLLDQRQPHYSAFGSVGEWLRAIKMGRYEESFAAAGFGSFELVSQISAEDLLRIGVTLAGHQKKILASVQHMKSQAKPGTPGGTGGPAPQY
Calb biofilm kill – clotrimazole potentiators killing Candida biofilms, primary screen, with clotrimazole, Alamar Blue; 85,000 compounds, 0.14% hits; C. albicans biofilm + clotrimazole; AID 834, 2007; inhibition, % at 6 µM;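 active means inhibition above 20%; inactive means inhibition below 20%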;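 further: preformed 24 hr biofilms exposed to compound for 48 hr; 0% = biofilm without compound and 100% = blank killed by clotrimazole plus chlorhexidine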
Starred values were filed as active, the others as inactive. Only some compounds are listed: those with a hit (about 5.2% of all), similar ones and a draw of the others. Unless noted, no stated cut-off is given here; in the data, active means inhibition above about 30%; inactive means the rest.

Screening Cc1ccc(OCc2n[nH]c(=S)n2C2CCCCC2)cc1 returned PostGolgi ctrl 41.5*, PostGolgi yeast -2.3, EphB4 antag -0.3 and Calb biofilm kill -2.4.
Screening COc1ccc(Cn2nnnc2C(c2cc3cccc(C)c3[nH]c2=O)N2CCOCC2)cc1 (stereo not drawn) returned PostGolgi ctrl 34.1*, PostGolgi yeast 2.1, EphB4 antag 6.3 and Calb biofilm kill -2.8.
For CC(C)n1c(SCC(=O)N2c3ccccc3Sc3ccccc32)nc2c1c(=O)n(C)c(=O)n2C the results were PostGolgi ctrl 38.5*, PostGolgi yeast 21.1, EphB4 antag 3.7 and Calb biofilm kill 4.9.
For O=S(=O)(Nc1ccc(S(=O)(=O)Nc2ccccc2)cc1)c1ccccc1 the results were PostGolgi ctrl -1.5, PostGolgi yeast 13.8, EphB4 antag 10.8 and Calb biofilm kill -5.2.
Screening FC(F)(F)c1cccc(-c2nnc(-c3ccccc3)c(N3CCOCC3)n2)c1 returned PostGolgi ctrl 35.0*, PostGolgi yeast 15.9 and EphB4 antag -0.6.
For CC(=O)NCCc1cc2ccc(C)cc2[nH]c1=O the results were PostGolgi ctrl -1.5, PostGolgi yeast 24.5, EphB4 antag 2.6 and Calb biofilm kill 2.9.
For CC(C)C(=O)NC(=S)Nc1ccc(S(=O)(=O)NC(C)(C)C)cc1 the results were PostGolgi ctrl 10.1, PostGolgi yeast 3.5 and EphB4 antag 5.4.
For O=C(c1ccc2c(c1)N(Cc1ccccc1)C(=O)c1ccccc1S2)N1CCCC1 the results were PostGolgi ctrl 44.6*, PostGolgi yeast 28.5, EphB4 antag 3.5 and Calb biofilm kill 10.1.
CCc1ccccc1NC(=O)c1ccoc1C was read as PostGolgi ctrl 36.6*, PostGolgi yeast 13.6, EphB4 antag -1.8 and Calb biofilm kill 3.3.
CC1=NC(=O)C(N=Nc2cccc3ccccc23)N1c1ccccc1 (stereo not drawn) was read as EphB4 antag 5.5 and Calb biofilm kill 1.8.
`Cc1cc(C)c(NC(=O)CSc2nc3c(c(=O)n2C)SC(C)C3)c(C)c1` (stereo not drawn) gave PostGolgi ctrl 31.2*, PostGolgi yeast -1.6, EphB4 antag -1.8 and Calb biofilm kill 5.8.
For Cc1occc1C(=O)Nc1ccccc1C(=O)O the results were PostGolgi ctrl 6.3, PostGolgi yeast 17.2, EphB4 antag 5.4 and Calb biofilm kill 4.1.
Screening Cc1cc(NC(c2ccc(Cl)cc2)c2ccc3cccnc3c2O)no1 (stereo not drawn) returned PostGolgi ctrl 6.8, PostGolgi yeast 6.5, EphB4 antag 15.8* and Calb biofilm kill -1.6.
For CCOC(=O)Cn1nnc2c(sc3nc4c(c(-c5ccc(Cl)cc5)c32)CCC4)c1=O the results were PostGolgi ctrl 34.2*, PostGolgi yeast -5.0 and EphB4 antag 3.4.
Screening CCOC(=O)c1cc(C#N)c(Oc2ccccc2OC)nc1-c1ccccc1 returned PostGolgi ctrl 27.0, PostGolgi yeast 4.0 and EphB4 antag -1.7.
Cc1cc(C)nc(N2CCCC(C(=O)NCC(c3ccccc3)c3ccccc3)C2)n1 (stereo not drawn) was read as EphB4 antag 5.2 and Calb biofilm kill 6.0.
O=C1c2[nH]nc(-c3ccccc3O)c2C(c2ccccc2)N1Cc1ccco1 (stereo not drawn) was read as PostGolgi ctrl 38.3*, PostGolgi yeast 0.6, EphB4 antag 0.0 and Calb biofilm kill 0.1.
For N#Cc1c(NC(=O)C2CC(c3ccccc3Cl)=NO2)sc2c1CCC2 (stereo not drawn) the results were PostGolgi ctrl 14.5, PostGolgi yeast -1.5 and EphB4 antag -4.0.
CCc1ccc2[nH]c(=O)c(CN(CCN(C)C)C(=O)Nc3ccccc3OC)cc2c1 was read as PostGolgi ctrl -1.2, PostGolgi yeast 4.2, EphB4 antag -3.9 and Calb biofilm kill 5.9.
`COc1ccc(C(=O)Nc2cccc(-c3nnc(-c4ccco4)o3)c2)cc1` gave PostGolgi ctrl 30.8*, PostGolgi yeast 0.0, EphB4 antag -8.2 and Calb biofilm kill 6.2.
For COc1cccc(N2CCN(c3ccc(S(=O)(=O)N4CCCC4)cc3)CC2)c1 the results were PostGolgi ctrl 1.0, PostGolgi yeast 1.0 and EphB4 antag -6.2.
CCCOC(=O)c1ccc(Oc2cn[nH]c2-c2ccc(OC)cc2O)cc1 was read as PostGolgi ctrl 42.8*, PostGolgi yeast 5.6, EphB4 antag -3.4 and Calb biofilm kill 9.2.
CCOC(=O)c1ccc(N=c2sc(C(=O)OC)cc(=O)n2C2CC2)cc1 was read as PostGolgi ctrl 32.5*, PostGolgi yeast 4.8, EphB4 antag 15.1 and Calb biofilm kill -1.8.
Screening CCCOc1ccc(-c2nc(OCC)c3ccccc3n2)cc1 returned PostGolgi ctrl 8.1, PostGolgi yeast -7.5, EphB4 antag -2.8 and Calb biofilm kill 1.2.
CN(C)S(=O)(=O)c1cccc(C(=O)Nc2cc(Cl)cc(Cl)c2)c1 was read as PostGolgi ctrl 15.5, PostGolgi yeast -1.9 and EphB4 antag 7.2.
For CCCCOc1c(Br)cc(/C=N/O)cc1OCC the results were EphB4 antag 3.3 and Calb biofilm kill 11.2.
Screening CCOC(=O)CS(=O)(=O)c1nc(-c2ccc(F)cc2)cc(C(F)(F)F)n1 returned PostGolgi ctrl 48.2*, PostGolgi yeast 8.3 and Calb biofilm kill 6.4.
For COc1ccc(OC)c2[nH]c(=O)c(CCNC(=O)CC(C)C)cc12 the results were PostGolgi ctrl 18.4, PostGolgi yeast 6.7, EphB4 antag 1.9 and Calb biofilm kill 5.0.
For Cc1cccc(-n2c(C)nc3sccc3c2=O)c1 the results were PostGolgi ctrl 1.1, PostGolgi yeast -1.0 and EphB4 antag -3.6.
`CCC(C)NC(=O)C1c2ccccc2C(=O)N(c2ccc(OC)cc2)C1c1ccc(OC)cc1` (stereo not drawn) gave PostGolgi ctrl -1.1, PostGolgi yeast 1.5, EphB4 antag -8.6 and Calb biofilm kill 8.1.
`CCN(C(=O)c1ccc(C(C)(C)C)cc1)c1nnc(Cn2nnc3ccccc32)s1` gave PostGolgi ctrl 42.6*, PostGolgi yeast -1.6, EphB4 antag -2.4 and Calb biofilm kill 9.2.
COc1ccc(-c2noc(C)c2-c2ccc3ccccc3n2)c(O)c1 was read as PostGolgi ctrl 48.6*, PostGolgi yeast 0.9, EphB4 antag 3.0 and Calb biofilm kill 8.7.
CCOc1nc(-c2ccncc2)nc2ccccc12 was read as PostGolgi ctrl 34.5*, PostGolgi yeast 5.0, EphB4 antag 2.2 and Calb biofilm kill 2.8.
`C=CCN(CC=C)S(=O)(=O)c1ccc(NC(=S)NC(=O)Cc2ccc(OC)cc2)cc1` gave PostGolgi ctrl 9.8, PostGolgi yeast -10.0 and EphB4 antag 4.1.
For COc1ccc(-c2cc(C3CC3)nc3sc(C#N)c(N)c23)cc1 the results were PostGolgi ctrl 63.0*, PostGolgi yeast 6.2 and EphB4 antag -5.6.
Screening O=C1CC(c2cccc(Br)c2)c2cc3c(cc2N1)CCC3 (stereo not drawn) returned PostGolgi ctrl 89.8*, PostGolgi yeast 19.1 and EphB4 antag -10.7.
